An excerpt weighted towards active compounds, which were near 14% of everything screened.
LmPK inhibitor: qHTS Assay for Inhibitors of Leishmania Mexicana Pyruvate Kinase (LmPK) | Potency, µM (highest dose often 57.5 µM), for the others: at the top dose activity change, negative = inhibition, hits mostly inhibitors | hit rate 0.37% among 290,000 | purified LmPK, Kinase-Glo ATP luminescence, 1 h | Q27686; also: potency is read from the fitted curve at half-maximal effect; % is scaled to controls: 0 for no effect and ±100 for the full control effect
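In 50 mM imidazole pH 7.2 with 7 mM MgCl2, LmPK (0.1 nM) turned over PEP (0.5 mM) and ADP (0.1 mM) for 1 h at room temperature. Luciferase read-out of ATP.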
NS1 function inh: qHTS Assay for Inhibitors of Influenza NS1 Protein Function; hit rate 0.4% among 270,000; Potency, µM (highest dose often 46.1 µM), without a hit: top-dose activity, positive = more growth; calls by dose curve; also: potency is read from the fitted curve at half-maximal effect; actives are rising curves; nearly all actives have a fitted effect of over 50% in size
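OD600 was taken as the measure of yeast growth restored by compound in an NS1-expressing S. cerevisiae strain. Cells had been washed out of glucose medium and diluted 1:100 into galactose -URA medium, pH 6.0.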
Cycloheximide cs: Cycloheximide Counterscreen for Small Molecule Inhibitors of Shiga Toxin | cell reporter, cycloheximide protein synthesis inhibition counterscreen | max response, % | hit rate 12% among 300,000 | AID 2314, 2010; in the data active = max response mostly above about 13%, no sharp cut-off; inactive = mostly below about 14%; also: read at 38.3 µM for the half of the compounds with a filed dose; 0% is about no effect
Shiga inhibitor: A qHTS for Small Molecule Inhibitors of Shiga Toxin; Vero cells, Shiga toxin protein synthesis inhibition reporter; inhibition, % at 38.7 µM; hit rate 9.2% among 290,000; AID 2315, 2010; in the data active = inhibition mostly above about 28%, no sharp cut-off; inactive = mostly below about 43%; also: 0% is about no effect
Giardia FBPA inh: qHTS Assay for Inhibitors of Fructose-1,6-bisphosphate Aldolase from Giardia Lamblia; AID 2451, 2010; purified Giardia FBPA; Potency, µM (highest dose often 59.6 µM), for the others: at the top dose activity, negative = inhibition, most hits filed as inhibitors; hit rate 0.71% among 290,000; A8B2U2; also: potency is read from the fitted curve at half-maximal effect; % is scaled to controls: 0 for no effect and ±100 for the full control effect; nearly all actives have a fitted effect of over 55% in size
Target sequence (A8B2U2 whole entry, looked up): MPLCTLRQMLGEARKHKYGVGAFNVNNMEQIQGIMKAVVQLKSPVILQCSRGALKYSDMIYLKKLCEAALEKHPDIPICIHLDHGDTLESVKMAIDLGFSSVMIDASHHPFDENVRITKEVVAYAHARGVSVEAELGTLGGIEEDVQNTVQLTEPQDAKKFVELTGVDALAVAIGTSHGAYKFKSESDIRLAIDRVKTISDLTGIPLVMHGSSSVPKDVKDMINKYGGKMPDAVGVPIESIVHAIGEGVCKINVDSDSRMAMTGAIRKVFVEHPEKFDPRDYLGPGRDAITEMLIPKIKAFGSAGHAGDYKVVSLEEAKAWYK
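40 nM FBPA preincubated 10 min at RT with compound (up to 57.5 uM final), then substrate plus GAPDH/TPI/NAD/arsenate coupling and diaphorase/resazurin added. Fluorescence read after 20 min at RT, 525/598 nm.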
* hit, by the source's call; ? = inconclusive; . = not tested or not shown; [ ] = remark or other dose. Unless noted, calls follow the shape of the dose curve; as a rule, active = well fitted curve in the direction sought with a large enough effect; inconclusive = small, poorly fitted or top-dose-only effect, or another doubt; inactive = no such curve, though single readings can be large; an effect the other way counts as inactive or inconclusive.

SMILES	LmPK inhibitor	NS1 function inh	Cycloheximide cs	Shiga inhibitor	Giardia FBPA inh
O=C(CSCc1ccccc1)Nc1ccccc1C(=O)Nc1ccc(C(=O)O)cc1	6%	-1%	13*	24	1%
O=C(CSC1=NCCS1)Nc1cccc2ccccc12	0%	?	-1	-6	-5%
C/C(=N\NC(=O)c1ccc2c(c1)OCCO2)c1ccccc1	11µM*	-1%	21*	52*	-3%
CCCN1CCC(=O)N(C(CSc2ccc(Br)cc2)Cc2ccccc2)CC1 (stereo not given)	.	.	-5	-10	0%
O=C(NC1CC1)c1ccc2c(c1)ncn2C1CCCC1	2%	-7%	33*	69*	-2%
O=C(CSc1nnc(NC2CCCCC2)s1)Nc1ccc2c(c1)C(=O)c1ccccc1C2=O	-4%	-1%	42*	66*	-8%
C=CCNc1nc(-c2ccc([N+](=O)[O-])cc2)cs1	-2%	0%	56*	63*	-4%
COc1ccc2nc(NC(=O)C3CCCO3)sc2c1 (stereo not given)	-8%	0%	65*	101*	0%
Cn1cnc2cc(NC(=O)COc3ccccc3)ccc21	1%	11%	38*	76*	8%
Cc1ccc(-n2c(C)c(C)c3c(NCCCO)ncnc32)cc1	0%	-3%	45*	120*	-13%
CCc1ccc2c(-c3cccc(Cl)c3)nc(=O)n(CC)c2n1	.	.	.	.	11%
COc1cccc(CN2CC(C(=O)NCCOc3cccnc3)CCC2=O)c1 (stereo not given)	-6%	3%	-3	3	.
Cc1ccc(CNS(=O)(=O)c2ccc(F)c(F)c2)n1C	1%	10%	1	4	-10%
Nc1nc(NCCc2ccccc2)nc(NCCO)c1[N+](=O)[O-]	5%	6%	0	18	3%
CC(=O)c1cccc(NC(=O)c2c(C)nn(-c3ccccc3)c2Cl)c1	-2%	-10%	9	16	-12%
COc1ccccc1C(=O)NCCN=C1NS(=O)(=O)c2ccccc21	-1%	5%	-6	0	-5%
CC(=O)Oc1ccc2c(C)c(CC(=O)N3CCN(C(=O)C4COc5ccccc5O4)CC3)c(=O)oc2c1C (stereo not given)	-1%	-20%	10	-6	2%
Cc1c(C#N)c(N)c(C(=O)c2ccccc2)n1Cc1ccccc1	-14%	-18%	-1	-21	-11%
COC(=O)NC(/C(C(=O)OC)=C(\C)NCc1ccccc1)c1cccs1 (stereo not given)	.	.	.	.	-2%[12.9 µM]
Cc1cccc(NC(=O)c2ccc3c(Cl)c4c(nc3c2)CCCC4)n1	-5%	.	23	31	2%
Cc1nc2ccc(Cl)cc2nc(C)/c1=N\O	1%	-65%	28*	50	14µM*
COc1ccc(OCC(=O)N/N=C(\C)c2cc3ccccc3o2)cc1	1%	3%	26*	57*	5%
COCCN(C(=O)COC(=O)C1(C)CC1(Cl)Cl)c1c(N)n(Cc2ccccc2)c(=O)[nH]c1=O (stereo not given)	-7%	4%	-1	8	.
COC(C(=O)Nc1ccnn1C1CCN(Cc2ccc(CO)o2)CC1)c1ccccc1 (stereo not given)	2%	4%	11	-4	0%
CC1CCc2c(sc(/N=C/N(C)C)c2C#N)C1 (stereo not given)	8%	3%	37*	60*	1%
SMILES	LmPK inhibitor	NS1 function inh	Cycloheximide cs	Shiga inhibitor	Giardia FBPA inh
NC(=O)C1CCN(C(=O)CCC(=O)c2ccc(F)cc2)CC1	-1%	-2%	7	-1	3%
O=C(C1COc2ccccc2O1)N1CCCC1 (stereo not given)	4%	7%	15	20	8%
N#Cc1c(/N=C/c2cccs2)sc2c1CCC2	8%	-4%	6	12	-14%
NC(=O)c1cc(-c2ccccc2)sc1NC(=O)CN1CCCCC1	-3%	-12%	11*	36	-4%
CN1CCN(Cc2cc(COCc3ccccc3)c3cccnc3c2O)CC1	4%	-100%	17*	11	-2%
COc1cc(/C=N/N(C)C)ccc1OC(=O)c1cccs1	5%	-28%	29*	71*	-16%
CCOC(=O)OCC1OC(C#Cc2ccccc2)C=CC1Oc1cccc(N(C)C)c1 (stereo not given)	.	.	.	.	-6%[12.9 µM]
Cc1ccc(-c2nc(=O)[nH]c3ccc(Br)cc23)cc1	-7%	22%	1	-15	-10%
COc1ccc(-c2nc3c(c4c2C[C@H](c2ccccc2)OC4)CN(S(=O)(=O)c2ccc(Cl)c4nonc24)CC3)c(C)c1	-7%[11.5 µM]	.	.	.	-1%[12.9 µM]

High-throughput results (PubChem)
